# Measurements published in the supplement of paper PMC8728848.
# The full list was thinned out, with the strongest signals kept by preference.
# B1: Eap (Staphylococcus aureus), A0A7L5PYT7 (protein)
# chain: MKFKSLITTTLALGVLASTGANFNNNEAAAAAKPLDKSSSSLHHGYSKVHVPYAITVNGTSQNILSSLTFNKNQNISYKDLEDRVKSVLKSDRGISDIDLRLSKQAKYTVYFKNGTKKVIDLKAGIYTADLINTSEIKAININVDTKKQVEDKKKDKANYQVPYTITVNGTSQNILSNLTFNKNQNISYKDLEDKVKSVLESNRGITDVDLRLSKQAKYTVNFKNGTKKVIDLKSGIYTANLINSSDIKSININVDTKKHIENKAKRNYQVPYSINLNGTSTNILSNLSFSNKPWTNYKNLTSQIKSVLKHDRGISEQDLKYAKKAYYTVYFKNGGKRILQLNSKNYTANLVHAKDVKRIEITVKTGTKAKADRYVPYTIAVNGTSTPILSDLKFTGDPRVGYKDISKKVKSVLKHDRGIGERELKYAKKATYTVHFKNGTKKVININSNISQLNLLYVQDIKKIDIDVKTGTKAKADSYVPYTIAVNGTSTPILSKLKISNKQLISYKYLNDKVKSVLKSERGISDLDLKFAKQAKYTVYFKNGKKQVVNLKSDIFTPNLFSAKDIKKIDIDVKQYTKSKKNK
# Tests used:
# Assay in all cases: glycan array binding signal (z-score within array); higher = stronger binding
# Settings in all cases: glycan notation: IUPAC condensed, linker removed
# [1] = biological target: Fuc(a1-2)Gal(b1-3)GalNAc(b1-3)Gal(a1-4)Gal(b1-4)Glc
# In short: (§1)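 The Consortium for Functional Glycomics database supplied 3228 glycan arrays, of which those lacking an available protein sequence were dropped. The binding signal, a within-array Z-score, was averaged across arrays of the same protein sequence and across linkers. Negative scores can be read as non-binding.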
# [2] = biological target: Fuc(a1-2)Gal(b1-3)[Fuc(a1-4)]GlcNAc
# In short: as §1
# [3] = biological target: Fuc(a1-2)[Gal(a1-3)]Gal(b1-3)GlcNAc(b1-2)Man(a1-3)[Fuc(a1-2)[Gal(a1-3)]Gal(b1-3)GlcNAc(b1-2)Man(a1-6)]Man(b1-4)GlcNAc(b1-4)GlcNAc
# In short: as §1
# [4] = biological target: Fuc(a1-2)[GalNAc(a1-3)]Gal
# In short: as §1
# [5] = biological target: Fuc(a1-2)[GalNAc(a1-3)]Gal(b1-4)GlcNAc(b1-3)Gal(b1-4)GlcNAc(b1-3)Gal(b1-4)GlcNAc
# In short: as §1
# [6] = biological target: Fuc(a1-3)[Gal(b1-4)]GlcNAc(b1-4)Gal(b1-4)[Fuc(a1-3)]GlcNAc(b1-4)Gal(b1-4)[Fuc(a1-3)]GlcNAc
# In short: as §1
# [7] = biological target: Fuc(a1-3)[Gal(b1-4)]GlcNAc6S
# In short: as §1
# [8] = biological target: Fuc(a1-3)[Gal3S(b1-4)]GlcNAc6S
# In short: as §1
# [9] = biological target: Fuc(a1-3)[Neu5Ac(a2-3)]Gal(b1-4)GlcNAc(b1-3)GalNAc
# In short: as §1
# [10] = biological target: Gal(a1-3)Gal(b1-4)[Fuc(a1-3)]GlcNAc
# In short: as §1
# [11] = biological target: Gal(a1-3)Gal(b1-4)[Fuc(a1-3)]GlcNAc(b1-2)Man(a1-3)[Gal(a1-3)Gal(b1-4)[Fuc(a1-3)]GlcNAc(b1-2)Man(a1-6)]Man(b1-4)GlcNAc(b1-4)GlcNAc
# In short: as §1
# [12] = biological target: Gal(a1-4)Gal(b1-4)GlcNAc(b1-3)Gal(b1-4)Glc
# In short: as §1
# Gal(b1-3)GalNAc = biological target: Gal(b1-3)GalNAc
# In short: as §1
# [13] = biological target: Gal(b1-3)GalNAc(b1-4)Gal(b1-4)Glc
# In short: as §1
# [14] = biological target: Gal(b1-4)GlcNAc(b1-2)Man(a1-6)Man(b1-4)GlcNAc(b1-4)GlcNAc
# In short: as §1
# [15] = biological target: Gal(b1-4)GlcNAc(b1-3)Gal(b1-4)GlcNAc(b1-3)Gal(b1-4)GlcNAc
# In short: as §1
# Gal3S(b1-4)GlcNAc = biological target: Gal3S(b1-4)GlcNAc
# In short: as §1
# Gal3S4S(b1-4)GlcNAc = biological target: Gal3S4S(b1-4)GlcNAc
# In short: as §1
# GlcA(b1-6)Gal = biological target: GlcA(b1-6)Gal
# In short: as §1
# [16] = biological target: GlcNAc(a1-4)Gal(b1-4)GlcNAc(b1-3)Gal(b1-4)Glc
# In short: as §1
# [17] = biological target: GlcNAc(a1-4)Gal(b1-4)GlcNAc(b1-3)Gal(b1-4)GlcNAc
# In short: as §1
# [18] = biological target: GlcNAc(a1-4)Gal(b1-4)GlcNAc(b1-3)Gal(b1-4)[Fuc(a1-3)]GlcNAc(b1-3)Gal(b1-4)[Fuc(a1-3)]GlcNAc
# In short: as §1
# [19] = biological target: GlcNAc(b1-4)GlcNAc(b1-4)GlcNAc(b1-4)GlcNAc(b1-4)GlcNAc(b1-4)GlcNAc
# In short: as §1
# [20] = biological target: Man(a1-2)Man(a1-3)[Man(a1-6)]Man(a1-6)[Man(a1-2)Man(a1-3)]Man(b1-4)GlcNAc(b1-4)GlcNAc
# In short: as §1
# [21] = biological target: Neu5Ac(a2-3)Gal(b1-4)[Fuc(a1-3)]GlcNAc
# In short: as §1
# [22] = biological target: Neu5Ac(a2-3)Gal(b1-4)[Fuc(a1-3)]GlcNAc(b1-6)[Gal(b1-3)]GalNAc
# In short: as §1
# [23] = biological target: Neu5Ac(a2-3)Gal(b1-4)[Fuc(a1-3)]GlcNAc(b1-6)[Neu5Ac(a2-3)Gal(b1-3)]GalNAc
# In short: as §1
# Neu5Ac(a2-3)GalNAc = biological target: Neu5Ac(a2-3)GalNAc
# In short: as §1
# [24] = biological target: Neu5Ac(a2-6)Gal(b1-4)GlcNAc6S
# In short: as §1
# [25] = biological target: Neu5Ac(b2-6)Gal(b1-4)GlcNAc
# In short: as §1
binder,measurement,setting,value
B1,glycan array binding signal (z-score),[1],0.012
same,glycan array binding signal (z-score),[2],-0.514
same,glycan array binding signal (z-score),[3],-0.498
same,glycan array binding signal (z-score),[4],-0.319
same,glycan array binding signal (z-score),[5],3.63
same,glycan array binding signal (z-score),[6],-0.587
same,glycan array binding signal (z-score),[7],1.35
same,glycan array binding signal (z-score),[8],4.89
same,glycan array binding signal (z-score),[9],3.33
same,glycan array binding signal (z-score),[10],-0.392
same,glycan array binding signal (z-score),[11],-0.414
same,glycan array binding signal (z-score),[12],-0.4
same,glycan array binding signal (z-score),Gal(b1-3)GalNAc,-0.063
same,glycan array binding signal (z-score),[13],-0.183
same,glycan array binding signal (z-score),[14],-0.437
same,glycan array binding signal (z-score),[15],-0.513
same,glycan array binding signal (z-score),Gal3S(b1-4)GlcNAc,-0.007
same,glycan array binding signal (z-score),Gal3S4S(b1-4)GlcNAc,1.97
same,glycan array binding signal (z-score),GlcA(b1-6)Gal,-0.24
same,glycan array binding signal (z-score),[16],4.14
same,glycan array binding signal (z-score),[17],4.58
same,glycan array binding signal (z-score),[18],8.99
same,glycan array binding signal (z-score),[19],-0.455
same,glycan array binding signal (z-score),[20],-0.331
same,glycan array binding signal (z-score),[21],-0.563
same,glycan array binding signal (z-score),[22],-0.08
same,glycan array binding signal (z-score),[23],-0.297
same,glycan array binding signal (z-score),Neu5Ac(a2-3)GalNAc,-0.425
same,glycan array binding signal (z-score),[24],-0.392
same,glycan array binding signal (z-score),[25],-0.365
